The text below walks through data of PubChem BioAssay (NCI).

Compounds without any hit were thinned out: in the full panel of roughly 83,000, 20% have a hit.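 Each cell line was grown in a 96-well plate and treated with one concentration of compound for 48 hours. Values below 10 were considered active.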 Active and inactive are the calls of the source.

The first assay concerns MDA-MB-435 melanoma. In words: NCI-60 one-dose screen, 48 h (100 = growth as untreated, 0 = no growth, -100 = all killed). To be noted: 10 µM unless noted.
For `O=C1c2cccnc2C(=O)c2nc3cc(N4CCN(C5CC5)CC4)ccc3nc21`, the growth was -87.4% (active).

Consider `CC1NC(=S)NC(=O)/C1=C/c1cc(=O)oc2c1ccc1ccccc12` (stereo unspecified), for which the growth is 105% (inactive).

On to `Clc1ccc2c(c1)c(-c1ccccc1)nc1nncn12`, for which the growth was 113% (inactive).

For `O=C1Nc2ccccc2/C1=N/c1nc(-c2ccc(Cl)cc2)cs1`, the growth is 72.4% (inactive).

Consider `CCCCCCNC(=O)Oc1ccc(/C(=C(/CC)Cc2ccccc2)c2ccc(OCCN(CC)CC)cc2)cc1`, for which the growth is 60.9% (inactive).

As for `Clc1ccc(N2N=C(c3cccc(Nc4ccncc4)c3)CC2c2ccc(Br)cc2)cc1` (stereo unspecified), the growth is -83.1% (active).

`Cc1ccc(C2CC(c3cccc(Nc4ccncc4)c3)=NN2c2ccccc2)cc1` (stereo unspecified): the growth was -89.5% (active).

On to `CSc1nnc2c(=O)n(C)c(=O)n(C)c2n1`, for which the growth is 95.2% (inactive).

With `O=S(=O)(NCCCNc1nccc(-c2c(-c3cccc(O)c3)nc3occn23)n1)c1ccc(F)cc1`, the growth is 37.3% (inactive).

For the compound `O=C1Nc2c(ccc(Cl)c2Cl)/C1=C/c1ccc([N+](=O)[O-])cc1`, the growth is 93% (inactive).

As for `Cc1cccc(Oc2ccc(Nc3ncnc4ccc(NC(=O)CN(C)C)cc34)cc2Cl)c1`, the growth is 34.5% (inactive).

Consider `CC(=O)c1cc2c(N)c(C(=O)Nc3cncc4ccccc34)sc2nc1C`, for which the growth was 43.6% (inactive).

As to `COc1ccc(-c2nc(N/N=C/c3c[nH]c4ccccc34)nc(N3CCOCC3)c2C#N)cc1`, the growth was 108% (inactive).

For `Cc1ccc(S(=O)(=O)Nc2ccc(Cl)cc2)cc1`, the growth is 101% (inactive).

Take `C=C1C(=O)O[C@H]2[C@H]1CC/C(COC(=O)CCCCCC(=O)OC/C1=C/CC[C@@]3(C)O[C@H]3[C@H]3OC(=O)C(=C)[C@@H]3CC1)=C\CC[C@@]1(C)O[C@@H]21`: the growth is 30.8% (inactive).

For the compound `CCCCCN1C=C/C(=C\C(=O)N(C)c2ccc(Br)cc2)c2ccccc21`, the growth is 101% (inactive).

For `C/C(=C(/c1ccccc1)c1ccc(OCC(O)CNCCN2CCOCC2)cc1)c1ccccc1` (stereo unspecified), the growth was -63.8% (active).

As for `Cn1c(COC(=O)NCCN2CCOCC2)nc2c(N3CCOCC3)nc(-c3ccccc3)nc21`, the growth was -87.4% (active).

With `COc1cc(CCNc2nc3cc(N)cc(N)c3nc2-c2ccccc2)cc(OC)c1`, the growth is -56.8% (active).

As for `O=C(Nc1nc(-c2ccccc2Cl)cs1)c1cc(-c2ccccc2)nc2ccc(Cl)cc12`, the growth is 8.05% (active).

Take `O=C1OC(=O)C2C1CC=CC2c1ccccc1` (stereo unspecified): the growth was 102% (inactive).

As to `CCCCCCCCCCCC(=O)C(CCCCCCCCCC)C(=O)Nc1ccccc1` (stereo unspecified), the growth is 110% (inactive).

`COc1ccc(/C(=C\c2ccccc2)C(=O)O)cc1OC`: the growth was 106% (inactive).

As for `C=C1C(=O)O[C@H]2[C@H]1CC/C(COC(=O)/C=C/c1c[nH]c3ccccc13)=C\CC[C@@]1(C)O[C@@H]21`, the growth was -88.5% (active).

As for `CC1=CC[C@@H]2CC[C@]3(C)[C@H](CC[C@@H]4[C@@]5(C)CCCNC(C)(C)[C@@H]5CC[C@]43C)[C@H]2[C@@H]1C`, the growth is -17.3% (active).

With `N#CC1=C(N)Oc2c(ccc3ccccc23)C1c1ccc([N+](=O)[O-])cc1` (stereo unspecified), the growth was 6.07% (active).

As to `CN(C)C(=O)OCc1nc2c(N3CCOCC3)nc(-c3ccccc3)nc2n1C`, the growth is -89.1% (active).

As to `C=C(C)[C@@H]1CC[C@]2(C(=O)NCCCN(CCC#N)CCC#N)CC[C@]3(C)[C@H](CC[C@@H]4[C@@]5(C)CCC(=O)C(C)(C)[C@@H]5CC[C@]43C)[C@@H]12`, the growth was 105% (inactive).

Take `COc1ccc(-c2cnnc3c(-c4cccc(C(F)(F)F)c4)cnn23)cc1`: the growth was 47.2% (inactive).

Consider `CN1CCN(C(=O)[C@]2(C)CC[C@]3(C)CC[C@]4(C)C(=CC(=O)[C@@H]5[C@@]6(C)CCC(=O)NC(C)(C)[C@@H]6CC[C@]54C)[C@@H]3C2)CC1`, for which the growth was 100% (inactive).

As for `Cc1ccc2[nH]c(=S)n(-c3ccc(S(=O)(=O)Nc4ccc(Cl)nn4)cc3)c(=O)c2c1`, the growth is 102% (inactive).

Consider `COc1cc(OC)c(/C=C/C(=O)c2ccc(Nc3ncnc4ccccc34)cc2)c(OC)c1`, for which the growth was -79.1% (active).

On to `O=C(/C=C/c1ccc[nH]1)c1ccc(-n2ccc(C(F)(F)F)n2)cc1`, for which the growth is 99.5% (inactive).

As to `COc1cc2nc(-c3ccc(C#N)cc3)[nH]c(=O)c2cc1OC`, the growth was 103% (inactive).

Regarding `O=c1[nH]nc(-c2ccc(Br)cc2)cc1Cc1ccc(O)cc1`, the growth was 113% (inactive).

For `Clc1ccc(C2CC(c3cccc(Nc4ccncc4)c3)=NN2c2ccccc2)cc1` (stereo unspecified), the growth was -46.1% (active).

Take `C=C(C)[C@@H]1CC[C@]2(CO)CC[C@]3(C)[C@H](CC[C@@H]4[C@@]5(C)CCCNC(C)(C)[C@@H]5CC[C@]43C)[C@@H]12`: the growth was 13.5% (inactive).

Regarding `c1ccc(C2CC(c3cccc(Nc4ccncc4)c3)=NN2c2ccccc2)cc1` (stereo unspecified), the growth was 15.3% (inactive).

The test system of a further assay is SW-620 colon. The assay is described as above. The settings on record: 10 µM unless noted.
`O=C1c2cccnc2C(=O)c2nc3cc(N4CCN(C5CC5)CC4)ccc3nc21`: the growth is -37.8% (active).

With `CC1NC(=S)NC(=O)/C1=C/c1cc(=O)oc2c1ccc1ccccc12` (stereo unspecified), the growth is 95.5% (inactive).

Turning to `Clc1ccc2c(c1)c(-c1ccccc1)nc1nncn12`, the growth was 116% (inactive).

For `O=C1Nc2ccccc2/C1=N/c1nc(-c2ccc(Cl)cc2)cs1`, the growth was 68.5% (inactive).

For `CCCCCCNC(=O)Oc1ccc(/C(=C(/CC)Cc2ccccc2)c2ccc(OCCN(CC)CC)cc2)cc1`, the growth is 23.1% (inactive).

Consider `Clc1ccc(N2N=C(c3cccc(Nc4ccncc4)c3)CC2c2ccc(Br)cc2)cc1` (stereo unspecified), for which the growth is -68.1% (active).

Take `Cc1ccc(C2CC(c3cccc(Nc4ccncc4)c3)=NN2c2ccccc2)cc1` (stereo unspecified): the growth is -62.7% (active).

For the compound `CSc1nnc2c(=O)n(C)c(=O)n(C)c2n1`, the growth was 96.1% (inactive).

Consider `O=S(=O)(NCCCNc1nccc(-c2c(-c3cccc(O)c3)nc3occn23)n1)c1ccc(F)cc1`, for which the growth is 103% (inactive).

For the compound `O=C1Nc2c(ccc(Cl)c2Cl)/C1=C/c1ccc([N+](=O)[O-])cc1`, the growth is 100% (inactive).

Take `Cc1cccc(Oc2ccc(Nc3ncnc4ccc(NC(=O)CN(C)C)cc34)cc2Cl)c1`: the growth was 12.6% (inactive).

For the compound `CC(=O)c1cc2c(N)c(C(=O)Nc3cncc4ccccc34)sc2nc1C`, the growth is 103% (inactive).

As for `COc1ccc(-c2nc(N/N=C/c3c[nH]c4ccccc34)nc(N3CCOCC3)c2C#N)cc1`, the growth was 72.6% (inactive).

Turning to `Cc1ccc(S(=O)(=O)Nc2ccc(Cl)cc2)cc1`, the growth is 105% (inactive).

As for `C=C1C(=O)O[C@H]2[C@H]1CC/C(COC(=O)CCCCCC(=O)OC/C1=C/CC[C@@]3(C)O[C@H]3[C@H]3OC(=O)C(=C)[C@@H]3CC1)=C\CC[C@@]1(C)O[C@@H]21`, the growth was 8.05% (active).

For the compound `CCCCCN1C=C/C(=C\C(=O)N(C)c2ccc(Br)cc2)c2ccccc21`, the growth was 94.4% (inactive).

`C/C(=C(/c1ccccc1)c1ccc(OCC(O)CNCCN2CCOCC2)cc1)c1ccccc1` (stereo unspecified): the growth is 49% (inactive).

For the compound `Cn1c(COC(=O)NCCN2CCOCC2)nc2c(N3CCOCC3)nc(-c3ccccc3)nc21`, the growth was -76.9% (active).

`COc1cc(CCNc2nc3cc(N)cc(N)c3nc2-c2ccccc2)cc(OC)c1`: the growth is -56.7% (active).

As to `O=C(Nc1nc(-c2ccccc2Cl)cs1)c1cc(-c2ccccc2)nc2ccc(Cl)cc12`, the growth is 29.4% (inactive).

Regarding `O=C1OC(=O)C2C1CC=CC2c1ccccc1` (stereo unspecified), the growth is 86.7% (inactive).

Consider `CCCCCCCCCCCC(=O)C(CCCCCCCCCC)C(=O)Nc1ccccc1` (stereo unspecified), for which the growth is 107% (inactive).

Regarding `COc1ccc(/C(=C\c2ccccc2)C(=O)O)cc1OC`, the growth was 97.4% (inactive).

Take `C=C1C(=O)O[C@H]2[C@H]1CC/C(COC(=O)/C=C/c1c[nH]c3ccccc13)=C\CC[C@@]1(C)O[C@@H]21`: the growth is -74.7% (active).

For the compound `CC1=CC[C@@H]2CC[C@]3(C)[C@H](CC[C@@H]4[C@@]5(C)CCCNC(C)(C)[C@@H]5CC[C@]43C)[C@H]2[C@@H]1C`, the growth is -66.3% (active).

As for `N#CC1=C(N)Oc2c(ccc3ccccc23)C1c1ccc([N+](=O)[O-])cc1` (stereo unspecified), the growth is 55.5% (inactive).

Turning to `CN(C)C(=O)OCc1nc2c(N3CCOCC3)nc(-c3ccccc3)nc2n1C`, the growth was -77.7% (active).

Regarding `C=C(C)[C@@H]1CC[C@]2(C(=O)NCCCN(CCC#N)CCC#N)CC[C@]3(C)[C@H](CC[C@@H]4[C@@]5(C)CCC(=O)C(C)(C)[C@@H]5CC[C@]43C)[C@@H]12`, the growth was 101% (inactive).

In the case of `COc1ccc(-c2cnnc3c(-c4cccc(C(F)(F)F)c4)cnn23)cc1`, the growth was 79.3% (inactive).

Take `CN1CCN(C(=O)[C@]2(C)CC[C@]3(C)CC[C@]4(C)C(=CC(=O)[C@@H]5[C@@]6(C)CCC(=O)NC(C)(C)[C@@H]6CC[C@]54C)[C@@H]3C2)CC1`: the growth is 96.4% (inactive).

Turning to `Cc1ccc2[nH]c(=S)n(-c3ccc(S(=O)(=O)Nc4ccc(Cl)nn4)cc3)c(=O)c2c1`, the growth was 96.2% (inactive).

For `COc1cc(OC)c(/C=C/C(=O)c2ccc(Nc3ncnc4ccccc34)cc2)c(OC)c1`, the growth was -66.8% (active).

Regarding `O=C(/C=C/c1ccc[nH]1)c1ccc(-n2ccc(C(F)(F)F)n2)cc1`, the growth is 102% (inactive).

With `COc1cc2nc(-c3ccc(C#N)cc3)[nH]c(=O)c2cc1OC`, the growth was 110% (inactive).

Regarding `O=c1[nH]nc(-c2ccc(Br)cc2)cc1Cc1ccc(O)cc1`, the growth was 97.3% (inactive).

Regarding `Clc1ccc(C2CC(c3cccc(Nc4ccncc4)c3)=NN2c2ccccc2)cc1` (stereo unspecified), the growth was -79.8% (active).

For the compound `C=C(C)[C@@H]1CC[C@]2(CO)CC[C@]3(C)[C@H](CC[C@@H]4[C@@]5(C)CCCNC(C)(C)[C@@H]5CC[C@]43C)[C@@H]12`, the growth is -66.5% (active).

Regarding `c1ccc(C2CC(c3cccc(Nc4ccncc4)c3)=NN2c2ccccc2)cc1` (stereo unspecified), the growth is -44.4% (active).
